Measured values as given in PubChem BioAssay (NCATS).
Values without a mark were called inactive. How the calls were made is not given here.

These compounds were tested on HIV-1 nucleocapsid protein NCp7 (binding to TG oligonucleotide) (assay: HIV Nucleocapsid (AID 346;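 further: potency is for inhibitors that block NC binding and lower polarization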)). Settings: HIV-1 NC / fluorescein-TGTGTGTG probe, fluorescence polarization.
Procedure, shortened: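 Inhibition of nucleocapsid binding to single-stranded 5'-TGTGTGTG probe (10 nM) was measured by fluorescence polarization after 1 hr at room temperature with 100 nM protein under high-salt, zinc-containing, reducing conditions.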
Potency means the concentration at half of the fitted maximal effect.

Structure (SMILES)	Potency
COCCn1c(=O)c(CCc2ccccc2)nc2cnc(Oc3ccccc3)nc21	> 20 µM
c1ccc2c(-n3ccnc3)nc(-c3ccoc3)nc2c1	> 20 µM
O=c1cnc2cnc(Oc3cccc(Cl)c3)nc2n1C1CC1	> 20 µM
COc1ccc(NC(=O)N2CC3(CCN(C(=O)c4cccn4C)CC3)C2)cc1	> 20 µM
COc1ccc2[nH]cc(CCNc3cc(-c4ccc(C(=O)N(C)C)cc4)ncn3)c2c1	> 20 µM
CN(C)Cc1ccccc1-c1nccc(NC2CC2)n1	> 20 µM
Cn1c(=O)c(-c2ccccc2)nc2cncnc21	> 20 µM
O=C(c1ccncc1)N1CCC2(CCN(Cc3ccncc3)CC2)CC1	> 20 µM
COc1ccc(-c2nc3cnc(N4CCNCC4)nc3n(-c3ccc(OC)cc3)c2=O)cc1	> 20 µM
Cc1cccc(CNc2ncncc2-c2ccccc2C(F)(F)F)c1	> 20 µM
COCCn1c(=O)cnc2cnc(Oc3cccc(Cl)c3)nc21	> 20 µM
Clc1ccccc1-c1nc(NC2CCNCC2)c2ccccc2n1	> 20 µM
O=C(c1cnccn1)N1CCC2(CC1)CCN(c1ccncc1)CC2	> 20 µM
N#CCCn1c(=O)c(-c2cc(F)cc(F)c2)nc2cnc(N3CCOCC3)nc21	> 20 µM
COc1ccc(Oc2ncc3nc(-c4cccs4)c(=O)n(CCC#N)c3n2)cc1	> 20 µM
COCCn1c(=O)c(-c2cccc(C#N)c2)nc2cnc(OC)nc21	> 20 µM
CN(C)c1ncc2ncc(=O)n(CCC#N)c2n1	> 20 µM
COc1ncc2nc(-c3ccccc3)c(=O)n(C)c2n1	> 20 µM
CCNc1ncc2nc(-c3ccc(Cl)cc3)c(=O)n(Cc3ccc(F)cc3)c2n1	14 µM
O=C(c1cc(C(F)(F)F)cc(C(F)(F)F)c1)N1CCC2(CC1)CN(c1ccncc1)C2	> 20 µM

Structure (SMILES)	Potency
O=C(c1ccncc1)N1CCC[C@@]2(CCN(c3cccc(-c4ccccc4)c3)C2)C1	> 20 µM
Cc1cnc(CNc2ncncc2-c2ccccc2C)cn1	> 20 µM
Cn1c(=O)c(-c2cc(F)cc(F)c2)nc2cnc(Nc3ccccc3)nc21	> 20 µM
COc1ccc(-c2nc3cnc(N(C)C)nc3n(-c3ccccc3)c2=O)cc1	> 20 µM
O=c1c(-c2ccc(F)cc2)nc2cnc(Nc3ccccc3)nc2n1C1CC1	> 20 µM
COc1ccc(C(=O)N2CCC[C@@]3(CCN(Cc4ccc(C#N)cc4)C3)C2)cc1	> 20 µM
COc1ccc(CNc2ncncc2-c2ccccc2C(F)(F)F)c(OC)c1	> 20 µM
COc1ccc2[nH]cc(CCNc3ncncc3-c3cccnc3)c2c1	> 20 µM
Cc1nc2cnc(OCc3ccccc3)nc2n(Cc2ccc(F)cc2)c1=O	> 20 µM
COc1cccc(-c2cc(NCc3cccs3)ncn2)c1	> 20 µM
COC(=O)N1CCC2(CCCN(Cc3ccccc3OC)C2)CC1	> 20 µM
COc1ccc(-n2c(=O)cnc3cnc(Oc4ccccc4)nc32)cc1	> 20 µM
CN(C)c1ccc(-c2cncnc2-n2ccnc2)cc1	> 20 µM
N#CCCn1c(=O)c(-c2ccc(F)cc2)nc2cnc(OCc3ccccc3)nc21	> 20 µM
COc1ccccc1-c1cncnc1NCc1ccccc1	> 20 µM
COc1cccc(-c2ccc3ncnc(Nc4ccccc4)c3c2)c1	> 20 µM
N#Cc1cccc(NC(=O)N2CC3(CCN(C(=O)c4cccc(F)c4)CC3)C2)c1	> 20 µM
COC(=O)N1CCC[C@@]2(CCN(c3ncccn3)C2)C1	> 20 µM
COc1ccccc1-c1cc(NCc2cccnc2)ncn1	> 20 µM
O=c1cnc2cnc(N3CCNCC3)nc2n1C1CC1	> 20 µM
